Measurements reported in the supplement of paper PMC6555819.

Tests used:
Test in all cases: PBM binding z-score (relative to random genomic background probes); higher = stronger binding; sequences stand for … in GC…GCGATTGACAGCGTAGAATGAAGG
[1] = test system: FXR:RXRa (NR concentration 270 nM, RXRa partner concentration 90 nM)
Procedure, shortened: (§1)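 Random background probes are the reference for binding z-scores. These scores derive from regression-normalized fluorescence on custom Agilent 4×180K protein-binding microarrays incubated 1 h with ligand-free nuclear receptor dimers. Binding was detected with antibodies against each partner (one per run).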

[2] = test system: LXRa:RXRa (NR concentration 270 nM, RXRa partner concentration 90 nM)
Procedure, shortened: as §1

[3] = test system: LXRa homodimer (NR concentration 270 nM)
Procedure, shortened: as §1

[4] = test system: LXRb:RXRa (NR concentration 270 nM, RXRa partner concentration 90 nM)
Procedure, shortened: as §1

[5] = test system: LXRb homodimer (NR concentration 270 nM)
Procedure, shortened: as §1

[6] = test system: PPARa:RXRa (NR concentration 270 nM, RXRa partner concentration 90 nM)
Procedure, shortened: as §1

[7] = test system: PPARg:RXRa (NR concentration 180 nM, RXRa partner concentration 90 nM)
Procedure, shortened: as §1

[8] = test system: PPARg:RXRa 270nM:90nM, anti-RXR (NR concentration 270 nM, RXRa partner concentration 90 nM)
Procedure, shortened: as §1

[9] = test system: PPARg:RXRa 30nM:10nM, anti-RXR (NR concentration 30 nM, RXRa partner concentration 10 nM)
Procedure, shortened: as §1

[10] = test system: PPARg:RXRa 90nM:30nM, anti-RXR (NR concentration 90 nM, RXRa partner concentration 30 nM)
Procedure, shortened: as §1

| Sequence | PBM binding z-score [1] | PBM binding z-score [2] | PBM binding z-score [3] | PBM binding z-score [4] | PBM binding z-score [5] | PBM binding z-score [6] | PBM binding z-score [7] | PBM binding z-score [8] | PBM binding z-score [9] | PBM binding z-score [10] |
| --- | --- | --- | --- | --- | --- | --- | --- | --- | --- | --- |
| TCATATAGGTAAATGCTAGGTGCAAGTCCGATCT | 0.626 | 0.526 | 0.11 | 0.195 | 0.0143 | 1.05 | 0.562 | 2.08 | 3.84 | 2.96 |
| CGTCAAACTTCAAGGTAACGTAACAGAAAGCAGC | 0.471 | 0.1 | 0.0122 | 0.289 | 0.209 | 0.32 | 0.645 | 0.119 | 0.337 | 0.21 |
| CCTAGTTGATCAGGAGGTCACACACCGGATATGA | 3.48 | 3.95 | 3.16 | 3.71 | 1 | 4.19 | 2.24 | 2.78 | 1.24 | 1.99 |
| ACTCGGAGGACAACGGTCAGAGCTACGCCAGTGA | 0.0223 | -0.221 | -0.37 | -0.773 | -0.828 | -0.354 | 0.852 | 0.638 | -0.439 | 0.354 |
| CGTCCAAAGTCAATGCTAGGTCAGTGAAAGCATT | 0.216 | 0.789 | 0.816 | 0.482 | -0.125 | 0.696 | -0.177 | -0.216 | -0.538 | -0.284 |
| CAAACTGGGTCAAGGTCAAAGTCGGTTTGTGCCA | 6.14 | 4.7 | 2.42 | 4.41 | 0.882 | 5.96 | 9.55 | 7.65 | 6.43 | 7.63 |
| ACTATTAGTGGACTTAGGGCAACCGATACGACGC | 0.086 | -0.113 | -0.0613 | -0.278 | 0.0908 | -0.455 | 0.923 | 0.348 | 0.284 | 0.211 |
| CCTAGCAGGCCAGGGACACTCAAGCATTTCGCTT | -0.315 | -0.301 | -0.372 | -0.68 | -0.928 | -0.453 | 0.0348 | -0.505 | -0.943 | -0.701 |
| TGTTGTAGATCAAAGGTTAAGAAAGCCGAAGCCT | 1.59 | 2.17 | 0.185 | 1.96 | 0.623 | 4.47 | 7.96 | 7.88 | 7.16 | 9.01 |
| ATATGTAGGTTACATCCGGGTCATACAGGCTATG | 2.09 | 4.15 | 1.41 | 2.85 | 0.809 | 4.64 | 6.34 | 5.27 | 2.96 | 4.81 |
| TTACCAAGGTGAAGGTCGTTTATCCCTCTGTAGA | 1.45 | 1.55 | 0.229 | 1.54 | -0.0351 | 2.47 | 2.42 | 3.95 | 1.78 | 3.31 |
| CCTACTGGGCCACGAAAGGTCATTGTTTCAGTGA | 3.44 | 5.19 | 5.22 | 4.29 | 0.43 | 4.61 | 4.26 | 4.79 | 1.73 | 4.24 |
| CGAACTGGGTCAAGGACAGTGAATCTCCGCACGC | 2.51 | 1.36 | -0.258 | 1.24 | -0.484 | 4.39 | 6.95 | 6.03 | 2.89 | 5.37 |
| TCTCGGAGAACACGAAGGTCAGAGCTTTCCAGAG | -0.456 | 0.775 | -0.321 | 0.915 | -0.994 | 1.59 | 0.33 | 1.41 | 2.09 | 1.74 |
| GCTCGGAGGACAAGGTCAGAGCGTTGTCCGTAGA | 2.18 | 1.74 | -0.229 | 1.46 | -0.608 | 2.61 | 0.378 | 1.37 | -0.49 | 0.635 |
| TGTCAAAGTCCAAAGGTAACGTAAGTATCCACAC | -0.0292 | 0.605 | -0.413 | 0.55 | -0.353 | 1.61 | 2.27 | 2.93 | 1.07 | 2.43 |
| TAATATAGGTAAATGCTAGGTGAAAGTCCGATCT | 0.659 | 0.683 | 0.391 | 0.477 | 0.54 | 2.09 | 2.64 | 2.55 | 1.74 | 1.99 |
| GCGACTCGGGCATCAGCAGGTTACCATAACTTAA | -0.428 | -0.386 | -0.511 | -0.334 | -1.48 | 0.263 | 0.266 | -0.256 | -0.629 | -0.12 |
| GCTAGATGGTCAGTAAAAGGTCACACACCGGTCG | 3.28 | 4.21 | 4.31 | 4.17 | 0.588 | 4.58 | 2.79 | 3.94 | 1.99 | 3.21 |
| CCTCGGAGGACAACAGGAGGTCGGAGCTGCCAGA | -0.0236 | -0.0275 | -0.149 | -0.236 | -0.893 | 0.19 | -0.122 | -0.445 | -0.792 | -1.05 |
| GTACCAAGTTGAATAGGTCGTTGATGAGTAGGCG | 0.0295 | 0.289 | -0.317 | 0.163 | -0.262 | 0.893 | 0.208 | 0.125 | -0.197 | -0.278 |
| TCATATAGGTAAAAGCTAGGTGAAAGTCCGATCT | 0.543 | 0.688 | -0.0379 | 0.557 | -0.187 | 1.69 | 1 | 2.74 | 4 | 3.37 |
| TTACCAAGGTGAGCTGAGGTCGTTGTTCCAACTC | 1.49 | 1.3 | -0.412 | 0.784 | -1.32 | 1.75 | -0.301 | 1.01 | -0.393 | 0.445 |
| GCTATTAGATGAAAGGGCAACCGAATGATTCTCG | -0.0836 | 0.345 | 0.21 | 0.469 | -0.27 | 2.46 | 3.72 | 5.46 | 4.56 | 5.76 |
